Experimental data: PubChem BioAssay (NCATS)
Results filed as inconclusive are left out. Values without a mark were called inactive. The source made the active and inactive calls. Calls come from the whole dose curve; as a rule, active = well fitted cell-killing curve with a large enough effect; inconclusive = small, poorly fitted or top-dose-only effect, or effect the other way; inactive = flat fitted curve, though single readings scatter.

System: PA-1
Assay: Primary qHTS to identify gynecologic anti-cancer compounds using libraries of approved drugs and bioactive compounds (AID 1345084); note: nearly all actives have a fitted effect of over 55% in size
Details: Gynecologic cancer cell panel viability, ATPlite luminescence, 48 h; series mostly up to 57.5 µM; activity change, negative = cytotoxicity: at the top concentration
Outline: (§1)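 Luminescence from the ATPlite ATP-monitoring reagent indicates viable cell number; lower signal means cytotoxicity. Cells received compound 16 h after seeding and were exposed for 48 h across five concentrations.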
% is set by controls: 0 for no effect and ±100 for the full control effect; potency is the fitted concentration of half-maximal effect.

Row | Structure (SMILES) | Potency | activity change, negative = cytotoxicity
1 | COc1cc(C(=O)NC2CCN(C)CC2)c(F)cc1Nc1ncc2c(n1)N(C1CCCC1)CC(F)(F)C(=O)N2C | 158 nM (active) | 
2 | CN(C)C/C=C/C(=O)Nc1cccc(C(=O)Nc2cccc(Nc3ncc(Cl)c(-c4c[nH]c5ccccc45)n3)c2)c1 | 2820 nM (active) | 
3 | Cc1cc(Nc2cc(N3CCN(C)CC3)nc(/C=C/c3ccccc3)n2)n[nH]1 | 2510 nM (active) | 
4 | COc1cc2c(cc1OC)-c1[nH]nc(Nc3cccc(F)c3)c1C2 | 316 nM (active) | 
5 | Cc1cc(O)c(-c2ccc([C@@H](C)CN(C)C)cc2)c2c1[nH]c(=O)c1sccc12 | 282 nM (active) | 
6 | CC[C@H](CO)Nc1nc(NCc2ccc(-c3ccccn3)cc2)c2ncn(C(C)C)c2n1 | 1000 nM (active) | 
7 | O=C1NC(=O)C(c2cn3c4c(cccc24)CCC3)C1c1c[nH]c2ccccc12 (stereo unspecified) | 3160 nM (active) | 
8 | Cc1ccc([N+](=O)[O-])cc1S(=O)(=O)N(C)/N=C/c1cnc2ccc(Br)cn12 | 199 nM (active) | 
9 | C=C1C(OC(C)=O)CCC2(C)CC3(OC)OC(=O)C(C)=C3CC12 (stereo unspecified) |  | 4.84% [at 38.5 µM]
10 | CC(C)NCC(C(=O)N1CCN(c2ncnc3c2C(C)CC3O)CC1)c1ccc(Cl)cc1 (stereo unspecified) |  | -29.3%
11 | CCCNc1ccc2ncc(-c3ccc4[nH]ncc4c3)n2n1 | 2820 nM (active) | 
12 | FC(F)(F)c1ccc(Nc2nc(-c3c(C(F)(F)F)nc4ccccn34)cs2)cc1 | 1260 nM (active) | 
13 | COc1ccc2[nH]c3c(-c4cccc5ccccc45)nccc3c2c1 | 891 nM (active) | 
14 | NC1CCC(Nc2cc(-c3cccc(NCc4cccc(F)c4)n3)c(Cl)cn2)CC1 (stereo unspecified) | 178 nM (active) | 
15 | CC[C@]12C=CCN3CC[C@@]4(c5cc([C@@]6(C(=O)OC)C[C@H]7C[C@@H](C(C)(F)F)CN(Cc8c6[nH]c6ccccc86)C7)c(OC)cc5N(C)[C@H]4[C@@](O)(C(=O)OC)[C@@H]1OC(C)=O)[C@@H]32 | 355 nM (active) | 

System: SKOV3
Assay: as above
Details: Gynecologic cancer cell panel viability, ATPlite luminescence, 48 h; series mostly up to 57.5 µM; activity change, negative = cytotoxicity: at the top concentration
Outline: as §1

Row | Structure (SMILES) | Potency | activity change, negative = cytotoxicity [%]
16 | COc1ccc(CC2C(=O)NC(C)C(=O)N(C)C3Cc4ccc(cc4)Oc4cc(ccc4OC4OC(CO)C(O)C(O)C4O)CC(C(=O)NC(C)C(=O)NC(C)C(=O)N2C)N(C)C3=O)cc1 (stereo unspecified) | 1.41 µM (active) | 
17 | CCCCC1CCN(CCCC(=O)c2ccccc2C)CC1 |  | -26.7
18 | O=C(c1cn(Cc2cncn2Cc2ccc(Br)cc2)cc1-c1cccc2ccccc12)N1CCOCC1 | 17.8 µM (active) | 
19 | Cn1cncc1C(N)(c1ccc(Cl)cc1)c1ccc2c(c1)c(-c1cccc(Cl)c1)cc(=O)n2C (stereo unspecified) |  | -9.98
20 | CN[C@H](C(=O)N[C@H](C(=O)N(C)[C@H](/C=C(\C)C(=O)O)C(C)C)C(C)(C)C)C(C)(C)c1ccccc1 |  | -7.13
21 | COc1ccc(Oc2cc(C)c(-c3csc(NC(=O)c4ccncc4)n3)c(C)c2)cc1 | 1 µM (active) | 
22 | CC1=C(CO)C(=O)O[C@@H]([C@@H](C)[C@H]2CC[C@H]3[C@@H]4C[C@H]5O[C@]56[C@@H](O)C=CC(=O)[C@]6(C)[C@H]4CC[C@]23C)C1 | 8.91 µM (active) | 
23 | C=C1C(=O)OC2C1CCC(=C)C1CC(OC(C)=O)C(=C)C12 (stereo unspecified) |  | -32.8
24 | Cc1cc(-c2cc(O)ccc2Cl)cc2nnc(Nc3ccc(OCCN4CCCC4)cc3)nc12 | 28.2 µM (active) | 
25 | CO[C@H]1/C=C/[C@@](C)(O)/C=C/C(=O)O[C@H](C)[C@@H](C)CC/C=C/1C | 12.6 µM (active) | 
26 | CNS(=O)(=O)c1ccccc1Nc1nc(Nc2ccc(N3CCN(C)CC3)cc2OC)ncc1Cl | 3.55 µM (active) | 

System: Tov-21-G
Assay: as above
Details: Gynecologic cancer cell panel viability, ATPlite luminescence, 48 h; series mostly up to 57.5 µM; activity change, negative = cytotoxicity: at the top concentration
Outline: as §1

Row | Structure (SMILES) | Potency | activity change, negative = cytotoxicity
27 | COc1ccc(CC2C(=O)NC(C)C(=O)N(C)C3Cc4ccc(cc4)Oc4cc(ccc4OC4OC(CO)C(O)C(O)C4O)CC(C(=O)NC(C)C(=O)NC(C)C(=O)N2C)N(C)C3=O)cc1 (stereo unspecified) | 1.26 µM (active) | 
28 | CCCCC1CCN(CCCC(=O)c2ccccc2C)CC1 |  | 3.37%
29 | COc1cc2c(cc1OC)-c1[nH]nc(Nc3cccc(F)c3)c1C2 | 2.24 µM (active) | 
30 | Cc1cc(O)c(-c2ccc([C@@H](C)CN(C)C)cc2)c2c1[nH]c(=O)c1sccc12 | 0.316 µM (active) | 
31 | C=C1C(OC(C)=O)CCC2(C)CC3(OC)OC(=O)C(C)=C3CC12 (stereo unspecified) |  | 6.17% [at 38.5 µM]
32 | Cn1cc(S(=O)(=O)c2ccc(Cl)cc2)c2cccc(N3CCNCC3)c21 | 20 µM (active) | 
33 | CC(C)NCC(C(=O)N1CCN(c2ncnc3c2C(C)CC3O)CC1)c1ccc(Cl)cc1 (stereo unspecified) | 0.794 µM (active) | 
34 | CCCCNc1ncc2c(-c3ccc(F)cc3)nn(CC3CCC(N)CC3)c2n1 (stereo unspecified) | 7.94 µM (active) | 
35 | CCCNc1ccc2ncc(-c3ccc4[nH]ncc4c3)n2n1 | 3.16 µM (active) | 
36 | CCC1=CC2CN(C1)Cc1c([nH]c3ccccc13)[C@@](C(=O)OC)(c1cc3c(cc1OC)N(C)[C@H]1[C@@](O)(C(=O)OC)[C@H](OC(C)=O)[C@]4(CC)C=CCN5CC[C@]31[C@@H]54)C2 (stereo partly specified) | 0.0891 µM (active) | 
37 | CC1=C(CO)C(=O)O[C@@H]([C@@H](C)[C@H]2CC[C@H]3[C@@H]4C[C@H]5O[C@]56[C@@H](O)C=CC(=O)[C@]6(C)[C@H]4CC[C@]23C)C1 | 7.08 µM (active) | 
38 | CN1CCN(C(=O)c2ccc3cc(CCNc4ncnc5ccc(C#N)cc45)ccc3c2)CC1 |  | 16.8%
39 | CO[C@H]1/C=C/[C@@](C)(O)/C=C/C(=O)O[C@H](C)[C@@H](C)CC/C=C/1C | 10 µM (active) | 
40 | CC[C@]12C=CCN3CC[C@@]4(c5cc([C@@]6(C(=O)OC)C[C@H]7C[C@@H](C(C)(F)F)CN(Cc8c6[nH]c6ccccc86)C7)c(OC)cc5N(C)[C@H]4[C@@](O)(C(=O)OC)[C@@H]1OC(C)=O)[C@@H]32 | 0.562 µM (active) | 
41 | Cc1ccccc1C#Cc1ccc(CCC(=O)O)cc1 | 17.8 µM (active) | 
